Screens from PubChem.
hcDAF12 agonist – activators of H. contortus DAF-12 nuclear receptor; 1.4% of 370,000 active; activation, % at 6.8 µM; HEK293 hcDAF-12 lit1-tk-luc reporter, luminescence; 0% DMSO, 100% Δ7-dafachronic acid; AID 652067;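 active = activation above the mean of all tested compounds plus 3 SD, cut at about 5.5% in these data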;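 also: 100% = response to 3 µM Δ7-dafachronic acid high control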
hgDAF-12 ag – activates the H. glycines DAF-12 receptor ligand-binding domain; HEK293 GAL4-hgDAF12 UAS-luciferase reporter, agonist luminescence; normalized to butyrate control; 1.8% of 370,000 active; activation, % at 6.8 µM;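 active = activation above a cutoff set at the mean of all screened compounds plus 3 SD, cut at about 10% in these data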;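 also: 0% = DMSO wells and 100% = sodium butyrate wells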
GAA850 FXN act – increases GAA850 frataxin promoter reporter activity; HEK293 lucGAA850 FXN promoter luciferase reporter, 24 h; percent of 10 µM SAHA response; AID 540364; 0.56% of 360,000 active; activation, % at 6 µM;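 active = activation above the average of all compounds screened plus 3 SD, cutoff fixed separately per campaign, cut at about 7.5% in these data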;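 also: 0% = DMSO wells and 100% = 10 µM SAHA wells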
ssDAF12 agonist – S. stercoralis DAF-12 activation, primary screen; HEK293 ssDAF-12/GRIP1 lit1-tk-luc reporter, luminescence; % of 3 µM dafachronic acid response; 1% of 370,000 active; AID 652126; activation, % at 6.8 µM;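 active = activation above the mean over all tested compounds plus 3 SD, cut at about 0.9% in these data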;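 also: 0% = DMSO-only wells and 100% = 3 µM delta7-dafachronic acid wells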
DAX1 inh-1 – DAX1 (NR0B1) inhibition, primary screen; 1.1% of 370,000 active; inhibition, % at 6.8 µM; HEK293T StAR-luciferase reporter, SF-1/DAX-1 repression relief;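 active = inhibition above the mean over all tested compounds plus 3 SD, cut at about 3.6% in these data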;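 also: 0% = DAX-1 cells with DMSO and 100% = cells lacking DAX-1 with DMSO; higher inhibition means more luminescence from relief of DAX-1 repression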
DAX1 inh-2 – NR0B1 (DAX1) inhibition; AID 504766; HEK293 Gal4-DAX1 luciferase reporter, luminescence; inhibition, % at 6.75 µM; 0.99% of 340,000 active; P51843;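 active = inhibition above the mean over all tested compounds plus 3 SD, cut at about 4.2% in these data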;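 also: 0% = DAX1-transfected cells with DMSO and 100% = empty-vector control cells with DMSO; inhibition shows as a rise in luminescence from relieved DAX1 repression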
Target sequence (P51843 207-470 limits assumed): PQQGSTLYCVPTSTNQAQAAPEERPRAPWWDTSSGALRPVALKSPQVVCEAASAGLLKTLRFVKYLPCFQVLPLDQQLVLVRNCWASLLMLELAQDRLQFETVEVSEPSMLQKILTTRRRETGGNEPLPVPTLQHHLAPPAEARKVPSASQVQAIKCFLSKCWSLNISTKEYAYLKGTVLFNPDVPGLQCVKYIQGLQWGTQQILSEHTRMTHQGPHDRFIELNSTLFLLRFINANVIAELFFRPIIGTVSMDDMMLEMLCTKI
* = called active by the depositor. This is a sample that favours compounds with a hit; in the whole collection about 4.5% have one here.

For Cc1cc2nc3c(c(C(F)(F)F)n2n1)CCCC3 the results were hcDAF12 agonist -1, hgDAF-12 ag 0, GAA850 FXN act -1, ssDAF12 agonist -1, DAX1 inh-1 0 and DAX1 inh-2 6.3*.
Screening O=C(NCc1ccco1)C(Cc1ccccc1)N1C(=O)c2ccccc2C1=O (stereo not drawn) returned hcDAF12 agonist 6.3*, hgDAF-12 ag 3, GAA850 FXN act -1, ssDAF12 agonist 0, DAX1 inh-1 -1 and DAX1 inh-2 1.
`Cc1cccc(C)c1NC(=O)c1cc(S(=O)(=O)N2CCC3(CC2)OCCO3)ccc1F` gave hcDAF12 agonist -3, hgDAF-12 ag -2, GAA850 FXN act -2, ssDAF12 agonist -1, DAX1 inh-1 -1 and DAX1 inh-2 1.
Oc1ccccc1C=NN=C1c2ccccc2-c2ccccc21 was read as hcDAF12 agonist 3, hgDAF-12 ag 3, GAA850 FXN act 2, ssDAF12 agonist 2.1*, DAX1 inh-1 -1 and DAX1 inh-2 1.
For CC(=O)N1CCc2c1cccc2S(=O)(=O)NC(CC(C)C)C(=O)Nc1ccccc1C (stereo not drawn) the results were hcDAF12 agonist -1, hgDAF-12 ag 2, ssDAF12 agonist -1 and DAX1 inh-1 0.
`Cc1ccc(NC(=O)C2COc3ccccc3O2)c(C)c1` (stereo not drawn) gave hcDAF12 agonist 3, hgDAF-12 ag 7, GAA850 FXN act -1, ssDAF12 agonist -1, DAX1 inh-1 0 and DAX1 inh-2 3.
O=C(CCCCC(=O)Nc1ccccc1Cl)Nc1ccccc1Cl was read as hcDAF12 agonist 0, hgDAF-12 ag 3, GAA850 FXN act 0, ssDAF12 agonist -1, DAX1 inh-1 0 and DAX1 inh-2 0.
`COc1cc(NC(=O)CCc2nnc3ccc(N4CCOCC4)nn23)cc(OC)c1OC` gave hcDAF12 agonist -1, hgDAF-12 ag 0, GAA850 FXN act 2, ssDAF12 agonist 0, DAX1 inh-1 0 and DAX1 inh-2 0.
For O=C(COc1ccccc1C(=O)c1cnn(-c2ccccc2)c1)Nc1ccc2ccccc2c1 the results were hcDAF12 agonist 3, hgDAF-12 ag 11*, GAA850 FXN act 7, ssDAF12 agonist 1.3*, DAX1 inh-1 2 and DAX1 inh-2 1.
For C#CCCCN([C@H](C(=O)OC)C(C)C)S(=O)(=O)c1ccccc1Br the results were hcDAF12 agonist -3, hgDAF-12 ag 3, ssDAF12 agonist -2 and DAX1 inh-1 -1.
`COc1ccc(OC)c(C(C)NC(=O)c2ccc(Br)cc2)c1` (stereo not drawn) gave hcDAF12 agonist 0, hgDAF-12 ag 0, GAA850 FXN act 0, ssDAF12 agonist -2, DAX1 inh-1 0 and DAX1 inh-2 8.4*.
Screening CCOc1ccc2nc(NC(=O)c3ccoc3C)sc2c1 returned hcDAF12 agonist 6.2*, hgDAF-12 ag 11*, GAA850 FXN act 0, ssDAF12 agonist 0, DAX1 inh-1 2 and DAX1 inh-2 -3.
O=C(OCC#CCSc1nnc(-c2c[nH]c3ccccc23)o1)c1ccc(F)cc1 was read as hcDAF12 agonist 2, hgDAF-12 ag 4 and ssDAF12 agonist -1.
`Cc1ccc(C(=O)NC(=S)Nc2cccc(-c3nc4ccccc4s3)c2)cc1` gave hcDAF12 agonist -2, hgDAF-12 ag 0, GAA850 FXN act -4, ssDAF12 agonist -2, DAX1 inh-1 0 and DAX1 inh-2 0.
For CC(=O)c1cnc2c(-c3cccc(Br)c3)cnn2c1C the results were hcDAF12 agonist -1, hgDAF-12 ag 5, GAA850 FXN act 3, ssDAF12 agonist 0, DAX1 inh-1 1 and DAX1 inh-2 0.
For Cc1ccc(-n2nc3c(n2)/C(=N/O)CC/C3=N\O)cc1 the results were hcDAF12 agonist 5, hgDAF-12 ag 12*, GAA850 FXN act 5, ssDAF12 agonist 1, DAX1 inh-1 4.4* and DAX1 inh-2 -1.
For CCOC(=O)c1c(C)[nH]c(C(=O)OCc2ccc(C)cc2)c1C the results were hcDAF12 agonist 1, hgDAF-12 ag 4, GAA850 FXN act 2, ssDAF12 agonist 0, DAX1 inh-1 4.2* and DAX1 inh-2 0.
`CCN(CC)C(=O)CC[C@@H]1CC[C@]2(CCCN(Cc3cccs3)C2)O1` gave hcDAF12 agonist 0, hgDAF-12 ag 4, ssDAF12 agonist 0 and DAX1 inh-1 0.
For O=C(Nc1ccc(F)cc1)NC1CCCCCCC1 the results were hcDAF12 agonist 0, hgDAF-12 ag 12*, GAA850 FXN act 3, ssDAF12 agonist -1, DAX1 inh-1 4 and DAX1 inh-2 0.
For C=CCN1[C@@H](Cc2ccccc2)COc2cccc(N3CCCC3)c2S1(=O)=O the results were hcDAF12 agonist 0, hgDAF-12 ag 4, ssDAF12 agonist -1 and DAX1 inh-1 -1.
COc1cc(Nc2c3ccccc3nc3ccccc23)cc(OC)c1OC was read as hcDAF12 agonist 5.7*, hgDAF-12 ag 4, GAA850 FXN act -2, ssDAF12 agonist 0, DAX1 inh-1 0 and DAX1 inh-2 1.
For O=C(Nc1ccc(Cl)cc1-c1nc2ccccc2s1)c1ccco1 the results were GAA850 FXN act 3 and DAX1 inh-2 0.
For COc1ccc(OCc2cc(C(=O)N[C@H]3CCCCNC3=O)no2)c(Cl)c1 the results were hcDAF12 agonist 1, hgDAF-12 ag 4, GAA850 FXN act 4, ssDAF12 agonist -1, DAX1 inh-1 3.6* and DAX1 inh-2 1.
For NNC(=O)c1nc[nH]c1C(=O)Nc1ccccn1 the results were hcDAF12 agonist 1, hgDAF-12 ag 6, GAA850 FXN act 0, ssDAF12 agonist 0, DAX1 inh-1 0 and DAX1 inh-2 4.3*.
CCC[C@H]1[C@@H](NC(=O)C#Cc2ccccc2)CC[C@@]23CCCN2C(=O)CCC[C@@H]13 was read as hcDAF12 agonist -2, hgDAF-12 ag -1 and ssDAF12 agonist -1.
O=C(NCc1cccs1)C1CCN(S(=O)(=O)c2ccc([N+](=O)[O-])cc2)CC1 was read as hcDAF12 agonist -2, hgDAF-12 ag -3, ssDAF12 agonist -2 and DAX1 inh-1 -1.
`O=C(NC(=S)NNS(=O)(=O)c1ccccc1)c1cccnc1` gave hcDAF12 agonist 2, hgDAF-12 ag -3, GAA850 FXN act 2, ssDAF12 agonist 1.1*, DAX1 inh-1 0 and DAX1 inh-2 0.
Screening Cn1c2ccccc2c2nnc(NN)nc21 returned hcDAF12 agonist 5.7*, hgDAF-12 ag 2, GAA850 FXN act 2, ssDAF12 agonist 0, DAX1 inh-1 1 and DAX1 inh-2 1.
For CCCCNS(=O)(=O)CC1NCc2ccc(C)cc21 (stereo not drawn) the results were hcDAF12 agonist 2, hgDAF-12 ag 3, ssDAF12 agonist -1 and DAX1 inh-1 0.
